# Experiments:
# Assay in all cases: DAPPL (digital affinity profiling via proximity ligation, sequencing); 10 mM Tris-HCl pH 7.5, 50 mM NaCl, 1 mM DTT, 4% glycerol, room temperature, 30 min; GST-TFs on glutathione beads, 16-mer random dsDNA library, 0.1% formaldehyde crosslink after washing; high values mean tight binding
# [1] = target: T1, FEV (Homo sapiens, UniProt Q99581 1-238); details: protein: recombinant; tags: N-terminal GST; dsDNA, one strand shown
# T1 sequence: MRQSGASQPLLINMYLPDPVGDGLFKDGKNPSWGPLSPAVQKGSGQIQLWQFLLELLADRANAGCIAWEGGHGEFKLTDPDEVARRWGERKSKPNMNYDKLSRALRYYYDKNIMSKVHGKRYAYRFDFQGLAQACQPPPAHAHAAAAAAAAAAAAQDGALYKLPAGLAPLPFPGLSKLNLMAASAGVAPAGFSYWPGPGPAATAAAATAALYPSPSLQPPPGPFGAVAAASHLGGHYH
# How it was run: (§1)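 Yeast served to express human transcription factors as GST fusions, which were then captured on glutathione beads and labelled with DNA barcodes. Pooled with a tag-only sample, they were incubated with 200 nmole of a 16-mer random double-stranded DNA library for 30 min at room temperature in Tris/NaCl/DTT/glycerol buffer, washed, crosslinked with 0.1% formaldehyde, ligated by proximity, amplified by PCR and sequenced. Dividing each hexamer's read frequency for a factor by its frequency for the tag-only sample gives the binding signal.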
# [2] = target: ETV5 (Homo sapiens, UniProt P41161 1-510); details: protein: recombinant; tags: N-terminal GST; dsDNA, one strand shown
# ETV5, sequence (P41161 whole entry): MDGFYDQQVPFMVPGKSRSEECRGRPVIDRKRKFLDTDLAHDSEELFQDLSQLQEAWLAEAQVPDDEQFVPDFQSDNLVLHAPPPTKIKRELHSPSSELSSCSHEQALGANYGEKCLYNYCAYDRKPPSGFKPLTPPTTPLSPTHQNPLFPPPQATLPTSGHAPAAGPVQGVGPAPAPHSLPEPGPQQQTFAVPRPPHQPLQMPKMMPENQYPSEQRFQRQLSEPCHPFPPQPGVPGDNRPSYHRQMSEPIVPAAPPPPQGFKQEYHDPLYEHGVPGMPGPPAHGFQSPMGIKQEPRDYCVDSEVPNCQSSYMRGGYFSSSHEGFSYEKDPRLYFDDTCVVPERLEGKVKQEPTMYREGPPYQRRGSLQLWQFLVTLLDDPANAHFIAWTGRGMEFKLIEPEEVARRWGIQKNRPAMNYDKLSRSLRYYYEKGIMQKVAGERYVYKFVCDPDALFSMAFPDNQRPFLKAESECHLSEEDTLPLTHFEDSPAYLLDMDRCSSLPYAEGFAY
# How it was run: as §1
# [3] = target: HSF1 (Homo sapiens, UniProt Q00613 1-529); details: protein: recombinant; tags: N-terminal GST; chain copies: 3; dsDNA, one strand shown
# HSF1, sequence (Q00613 whole entry): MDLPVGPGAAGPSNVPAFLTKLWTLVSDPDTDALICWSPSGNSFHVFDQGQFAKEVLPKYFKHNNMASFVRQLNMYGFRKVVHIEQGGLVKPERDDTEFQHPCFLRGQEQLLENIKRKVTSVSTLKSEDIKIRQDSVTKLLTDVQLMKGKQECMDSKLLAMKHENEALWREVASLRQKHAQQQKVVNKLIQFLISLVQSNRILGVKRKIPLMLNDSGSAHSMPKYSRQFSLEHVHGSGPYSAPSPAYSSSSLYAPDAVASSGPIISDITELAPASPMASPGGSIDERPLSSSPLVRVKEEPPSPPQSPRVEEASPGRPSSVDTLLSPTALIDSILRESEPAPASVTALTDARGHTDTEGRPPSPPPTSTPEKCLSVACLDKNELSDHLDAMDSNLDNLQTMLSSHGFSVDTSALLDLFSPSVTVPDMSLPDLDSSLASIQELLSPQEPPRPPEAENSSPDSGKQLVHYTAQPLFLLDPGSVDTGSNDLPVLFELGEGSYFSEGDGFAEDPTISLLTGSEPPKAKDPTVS
# How it was run: as §1
# [4] = target: T2, SPIC (Homo sapiens, UniProt Q8N5J4 1-248); details: protein: recombinant; tags: N-terminal GST; dsDNA, one strand shown
# T2 sequence: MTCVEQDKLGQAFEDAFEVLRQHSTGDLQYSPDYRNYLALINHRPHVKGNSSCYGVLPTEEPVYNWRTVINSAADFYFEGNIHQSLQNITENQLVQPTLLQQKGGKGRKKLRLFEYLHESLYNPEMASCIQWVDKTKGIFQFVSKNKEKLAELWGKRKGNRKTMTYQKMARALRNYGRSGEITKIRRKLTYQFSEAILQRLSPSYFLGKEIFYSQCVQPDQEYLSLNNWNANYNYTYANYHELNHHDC
# How it was run: as §1
# [5] = target: ELF4 (Homo sapiens, UniProt Q99607 1-663); details: protein: recombinant; tags: N-terminal GST; dsDNA, one strand shown
# ELF4, sequence (Q99607 whole entry): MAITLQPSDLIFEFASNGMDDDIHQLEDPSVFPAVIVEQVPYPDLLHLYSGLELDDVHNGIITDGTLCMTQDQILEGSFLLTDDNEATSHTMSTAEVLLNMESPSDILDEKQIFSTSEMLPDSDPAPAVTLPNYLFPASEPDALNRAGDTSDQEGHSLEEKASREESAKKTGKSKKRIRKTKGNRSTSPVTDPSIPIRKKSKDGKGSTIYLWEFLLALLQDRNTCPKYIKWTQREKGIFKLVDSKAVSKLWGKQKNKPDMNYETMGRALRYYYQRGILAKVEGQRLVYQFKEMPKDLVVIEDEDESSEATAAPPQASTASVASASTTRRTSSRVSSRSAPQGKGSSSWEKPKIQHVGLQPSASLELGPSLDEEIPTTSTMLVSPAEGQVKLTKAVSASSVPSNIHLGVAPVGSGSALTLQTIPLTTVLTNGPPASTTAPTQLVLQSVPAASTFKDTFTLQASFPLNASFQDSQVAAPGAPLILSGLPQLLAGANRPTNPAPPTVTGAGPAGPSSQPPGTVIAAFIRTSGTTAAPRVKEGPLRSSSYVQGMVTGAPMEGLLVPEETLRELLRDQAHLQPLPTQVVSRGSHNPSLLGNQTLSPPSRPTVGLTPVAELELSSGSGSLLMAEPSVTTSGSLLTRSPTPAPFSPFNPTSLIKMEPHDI
# How it was run: as §1
# [6] = target: T3, ELK4 (Homo sapiens, UniProt P28324-2 1-405); details: protein: recombinant; tags: N-terminal GST; dsDNA, one strand shown
# T3 sequence: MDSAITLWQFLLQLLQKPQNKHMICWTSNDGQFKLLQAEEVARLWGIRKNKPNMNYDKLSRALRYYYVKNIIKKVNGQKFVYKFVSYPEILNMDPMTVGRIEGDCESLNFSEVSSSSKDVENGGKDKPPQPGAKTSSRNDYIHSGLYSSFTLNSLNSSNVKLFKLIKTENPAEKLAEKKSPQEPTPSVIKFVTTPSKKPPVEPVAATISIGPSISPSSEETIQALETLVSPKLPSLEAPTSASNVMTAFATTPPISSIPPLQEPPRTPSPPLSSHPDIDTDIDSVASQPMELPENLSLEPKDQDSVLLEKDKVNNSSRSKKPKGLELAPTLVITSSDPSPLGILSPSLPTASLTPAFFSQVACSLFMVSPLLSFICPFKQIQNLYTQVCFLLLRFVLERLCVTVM
# How it was run: as §1
# [7] = target: T4, ETV2 (Homo sapiens, UniProt O00321 1-342); details: protein: recombinant; tags: N-terminal GST; dsDNA, one strand shown
# T4 sequence: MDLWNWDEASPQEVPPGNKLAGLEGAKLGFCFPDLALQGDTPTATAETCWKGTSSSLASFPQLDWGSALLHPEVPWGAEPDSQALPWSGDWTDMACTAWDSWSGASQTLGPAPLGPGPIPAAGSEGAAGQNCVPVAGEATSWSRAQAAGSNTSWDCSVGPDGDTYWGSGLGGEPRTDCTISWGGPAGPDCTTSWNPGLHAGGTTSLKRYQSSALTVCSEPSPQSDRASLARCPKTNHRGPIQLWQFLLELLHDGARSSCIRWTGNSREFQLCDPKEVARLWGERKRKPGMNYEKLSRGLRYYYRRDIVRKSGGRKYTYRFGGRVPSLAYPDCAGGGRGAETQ
# How it was run: as §1
# [8] = target: T5, ELF3 (Homo sapiens, UniProt P78545 1-371); details: protein: recombinant; tags: N-terminal GST; dsDNA, one strand shown
# T5 sequence: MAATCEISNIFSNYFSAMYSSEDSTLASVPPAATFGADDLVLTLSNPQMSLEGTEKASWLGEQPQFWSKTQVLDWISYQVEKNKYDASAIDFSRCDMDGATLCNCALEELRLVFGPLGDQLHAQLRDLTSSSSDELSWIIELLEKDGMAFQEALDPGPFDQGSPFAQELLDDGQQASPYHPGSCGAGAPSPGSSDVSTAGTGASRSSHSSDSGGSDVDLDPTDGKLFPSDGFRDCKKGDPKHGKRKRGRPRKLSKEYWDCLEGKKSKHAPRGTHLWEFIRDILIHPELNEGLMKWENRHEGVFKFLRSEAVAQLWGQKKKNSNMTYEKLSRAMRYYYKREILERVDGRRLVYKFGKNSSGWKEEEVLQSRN
# How it was run: as §1
# [9] = target: CRX (Homo sapiens, UniProt O43186 1-299); details: protein: recombinant; tags: N-terminal GST; dsDNA, one strand shown
# CRX, sequence (O43186 whole entry): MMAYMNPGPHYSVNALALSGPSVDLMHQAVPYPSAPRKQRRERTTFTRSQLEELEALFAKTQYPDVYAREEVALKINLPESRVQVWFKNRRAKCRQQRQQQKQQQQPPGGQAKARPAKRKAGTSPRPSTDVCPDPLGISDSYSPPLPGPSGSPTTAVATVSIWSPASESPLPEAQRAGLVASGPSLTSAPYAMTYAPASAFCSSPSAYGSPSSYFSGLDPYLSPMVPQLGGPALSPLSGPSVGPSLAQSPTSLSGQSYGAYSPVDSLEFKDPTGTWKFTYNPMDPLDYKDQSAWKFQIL
# How it was run: as §1
# [10] = target: ETV1 (Homo sapiens, UniProt P50549 1-477); details: protein: recombinant; tags: N-terminal GST; dsDNA, one strand shown
# ETV1, sequence (P50549 whole entry): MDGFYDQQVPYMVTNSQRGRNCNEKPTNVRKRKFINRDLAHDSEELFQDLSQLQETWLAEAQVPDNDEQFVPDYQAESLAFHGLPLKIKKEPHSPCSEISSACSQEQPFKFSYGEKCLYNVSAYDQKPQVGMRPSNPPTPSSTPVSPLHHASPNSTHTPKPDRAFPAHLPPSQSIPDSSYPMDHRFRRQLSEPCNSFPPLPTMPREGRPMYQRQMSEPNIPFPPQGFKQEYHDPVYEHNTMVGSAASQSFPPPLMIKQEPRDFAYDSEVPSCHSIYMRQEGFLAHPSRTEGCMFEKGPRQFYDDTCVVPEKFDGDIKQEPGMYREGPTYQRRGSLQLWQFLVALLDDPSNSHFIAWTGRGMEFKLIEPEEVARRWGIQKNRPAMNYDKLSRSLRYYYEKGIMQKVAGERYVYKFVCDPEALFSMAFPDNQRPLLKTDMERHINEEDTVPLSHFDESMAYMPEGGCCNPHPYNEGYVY
# How it was run: as §1
# [11] = target: T6, ERF (Homo sapiens, UniProt P50548 1-548); details: protein: recombinant; tags: N-terminal GST; dsDNA, one strand shown
# T6 sequence: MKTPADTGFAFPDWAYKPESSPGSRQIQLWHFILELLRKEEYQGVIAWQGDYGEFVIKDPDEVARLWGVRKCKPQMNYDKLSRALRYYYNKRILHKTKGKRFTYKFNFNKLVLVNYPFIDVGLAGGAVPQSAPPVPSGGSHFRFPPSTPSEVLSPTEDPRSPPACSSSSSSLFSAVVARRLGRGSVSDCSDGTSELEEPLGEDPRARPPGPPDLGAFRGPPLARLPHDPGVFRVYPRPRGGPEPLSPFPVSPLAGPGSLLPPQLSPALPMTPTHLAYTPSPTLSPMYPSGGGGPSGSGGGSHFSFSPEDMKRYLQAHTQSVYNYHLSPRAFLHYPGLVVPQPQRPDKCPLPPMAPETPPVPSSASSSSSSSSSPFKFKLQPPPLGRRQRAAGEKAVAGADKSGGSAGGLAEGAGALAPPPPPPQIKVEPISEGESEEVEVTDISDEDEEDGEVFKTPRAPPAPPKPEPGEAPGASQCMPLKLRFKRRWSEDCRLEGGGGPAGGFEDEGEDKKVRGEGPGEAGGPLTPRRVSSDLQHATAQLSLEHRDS
# How it was run: as §1
# [12] = target: T7, ETV3L (Homo sapiens, UniProt Q6ZN32 1-361); details: protein: recombinant; tags: N-terminal GST; dsDNA, one strand shown
# T7 sequence: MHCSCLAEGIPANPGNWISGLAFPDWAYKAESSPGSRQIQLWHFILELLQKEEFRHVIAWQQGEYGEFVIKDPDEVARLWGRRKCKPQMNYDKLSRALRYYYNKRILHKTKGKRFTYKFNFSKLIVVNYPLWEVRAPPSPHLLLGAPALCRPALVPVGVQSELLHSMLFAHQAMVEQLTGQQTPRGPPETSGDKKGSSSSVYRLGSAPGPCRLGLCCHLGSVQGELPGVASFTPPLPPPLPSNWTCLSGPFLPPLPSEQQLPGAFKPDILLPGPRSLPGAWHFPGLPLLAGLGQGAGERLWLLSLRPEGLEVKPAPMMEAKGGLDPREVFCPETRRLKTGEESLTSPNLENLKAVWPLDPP
# How it was run: as §1
# [13] = target: T8, ETS2 (Homo sapiens, UniProt P15036 1-469); details: protein: recombinant; tags: N-terminal GST; dsDNA, one strand shown
# T8 sequence: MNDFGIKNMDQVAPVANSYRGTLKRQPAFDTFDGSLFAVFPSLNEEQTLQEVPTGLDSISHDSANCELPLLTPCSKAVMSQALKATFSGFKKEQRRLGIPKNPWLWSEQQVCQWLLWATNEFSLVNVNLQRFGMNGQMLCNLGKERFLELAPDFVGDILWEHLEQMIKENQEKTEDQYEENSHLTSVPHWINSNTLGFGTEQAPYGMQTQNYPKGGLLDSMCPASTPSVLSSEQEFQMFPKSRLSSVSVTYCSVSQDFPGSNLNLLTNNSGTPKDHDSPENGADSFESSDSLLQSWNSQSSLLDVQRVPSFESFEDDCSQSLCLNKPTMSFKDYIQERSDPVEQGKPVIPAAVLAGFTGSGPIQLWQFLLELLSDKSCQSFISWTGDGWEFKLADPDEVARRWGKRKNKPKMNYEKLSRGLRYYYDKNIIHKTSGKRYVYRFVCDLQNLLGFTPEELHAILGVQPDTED
# How it was run: as §1
# [14] = target: T9, SPDEF (Homo sapiens, UniProt O95238 1-335); details: protein: recombinant; tags: N-terminal GST; dsDNA, one strand shown
# T9 sequence: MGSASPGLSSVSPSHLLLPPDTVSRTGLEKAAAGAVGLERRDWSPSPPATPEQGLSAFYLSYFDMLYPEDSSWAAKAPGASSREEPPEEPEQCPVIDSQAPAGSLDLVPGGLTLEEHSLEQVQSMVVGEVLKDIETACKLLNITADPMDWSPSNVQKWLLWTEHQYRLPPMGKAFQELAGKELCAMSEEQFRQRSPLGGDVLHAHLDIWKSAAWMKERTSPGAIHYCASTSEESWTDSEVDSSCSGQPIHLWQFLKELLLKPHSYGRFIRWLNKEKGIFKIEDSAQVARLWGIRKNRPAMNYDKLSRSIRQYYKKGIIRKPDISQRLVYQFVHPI
# How it was run: as §1
# [15] = target: T10, ETV7 (Homo sapiens, UniProt Q9Y603 1-341); details: protein: recombinant; tags: N-terminal GST; dsDNA, one strand shown
# T10 sequence: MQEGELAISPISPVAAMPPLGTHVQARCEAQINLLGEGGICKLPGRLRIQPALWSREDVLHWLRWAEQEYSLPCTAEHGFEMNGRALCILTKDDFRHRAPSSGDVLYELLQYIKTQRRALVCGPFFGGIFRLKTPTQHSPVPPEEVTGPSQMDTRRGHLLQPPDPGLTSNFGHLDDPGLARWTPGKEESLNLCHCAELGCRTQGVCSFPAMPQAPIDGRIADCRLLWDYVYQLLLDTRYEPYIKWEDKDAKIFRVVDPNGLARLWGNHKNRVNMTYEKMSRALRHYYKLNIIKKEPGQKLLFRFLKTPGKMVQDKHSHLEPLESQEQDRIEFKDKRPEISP
# How it was run: as §1
# [16] = target: T11, ELF5 (Homo sapiens, UniProt Q9UKW6-2 1-255); details: protein: recombinant; tags: N-terminal GST; dsDNA, one strand shown
# T11 sequence: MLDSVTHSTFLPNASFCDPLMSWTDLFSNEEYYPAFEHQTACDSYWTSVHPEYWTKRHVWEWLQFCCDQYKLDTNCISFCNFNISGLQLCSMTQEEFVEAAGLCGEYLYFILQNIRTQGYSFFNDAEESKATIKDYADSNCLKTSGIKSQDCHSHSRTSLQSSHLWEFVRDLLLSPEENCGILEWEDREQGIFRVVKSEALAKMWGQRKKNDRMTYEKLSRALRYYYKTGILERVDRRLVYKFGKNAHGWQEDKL
# How it was run: as §1
# [17] = target: T12, ETV3 (Homo sapiens, UniProt P41162-2 1-143); details: protein: recombinant; tags: N-terminal GST; dsDNA, one strand shown
# T12 sequence: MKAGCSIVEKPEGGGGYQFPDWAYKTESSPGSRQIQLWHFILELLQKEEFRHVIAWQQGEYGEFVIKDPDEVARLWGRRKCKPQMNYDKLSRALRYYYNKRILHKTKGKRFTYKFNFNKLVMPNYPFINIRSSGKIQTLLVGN
# How it was run: as §1
# [18] = target: ETV6 (Homo sapiens, UniProt P41212 1-452); details: protein: recombinant; tags: N-terminal GST; dsDNA, one strand shown
# ETV6, sequence (P41212 whole entry): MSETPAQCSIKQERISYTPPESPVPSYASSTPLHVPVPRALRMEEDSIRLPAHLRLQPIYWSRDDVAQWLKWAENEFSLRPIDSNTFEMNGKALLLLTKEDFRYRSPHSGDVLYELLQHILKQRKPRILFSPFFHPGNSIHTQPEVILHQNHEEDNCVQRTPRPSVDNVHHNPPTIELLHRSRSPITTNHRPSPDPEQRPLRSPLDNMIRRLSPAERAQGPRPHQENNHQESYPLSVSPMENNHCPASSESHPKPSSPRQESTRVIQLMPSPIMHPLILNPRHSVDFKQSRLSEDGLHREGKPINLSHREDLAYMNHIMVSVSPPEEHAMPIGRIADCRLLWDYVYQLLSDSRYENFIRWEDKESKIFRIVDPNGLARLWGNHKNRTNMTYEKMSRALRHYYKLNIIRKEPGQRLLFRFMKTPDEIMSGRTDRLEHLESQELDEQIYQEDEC
# How it was run: as §1
sequence,measurement,setting,value
CCTTCA,binding signal,[1],"1.48 fold enrichment (6-mer frequency, TF over GST control)"
same,binding signal,[2],"1.45 fold enrichment (6-mer frequency, TF over GST control)"
same,binding signal,[3],"1.36 fold enrichment (6-mer frequency, TF over GST control)"
same,binding signal,[4],"1.31 fold enrichment (6-mer frequency, TF over GST control)"
same,binding signal,[5],"1.42 fold enrichment (6-mer frequency, TF over GST control)"
same,binding signal,[6],"1.69 fold enrichment (6-mer frequency, TF over GST control)"
same,binding signal,[7],"1.49 fold enrichment (6-mer frequency, TF over GST control)"
same,binding signal,[8],"1.4 fold enrichment (6-mer frequency, TF over GST control)"
same,binding signal,[9],"1.34 fold enrichment (6-mer frequency, TF over GST control)"
same,binding signal,[10],"1.55 fold enrichment (6-mer frequency, TF over GST control)"
same,binding signal,[11],"1.42 fold enrichment (6-mer frequency, TF over GST control)"
same,binding signal,[12],"1.21 fold enrichment (6-mer frequency, TF over GST control)"
same,binding signal,[13],"1.38 fold enrichment (6-mer frequency, TF over GST control)"
same,binding signal,[14],"1.48 fold enrichment (6-mer frequency, TF over GST control)"
same,binding signal,[15],"1.26 fold enrichment (6-mer frequency, TF over GST control)"
same,binding signal,[16],"1.56 fold enrichment (6-mer frequency, TF over GST control)"
same,binding signal,[17],"1.46 fold enrichment (6-mer frequency, TF over GST control)"
same,binding signal,[18],"1.5 fold enrichment (6-mer frequency, TF over GST control)"
